D2 PAM-1 = positively modulates the human D2 dopamine receptor allosterically; HEK293 T-REx D2, calcium flux, EC20 dopamine potentiation; potentiation, % at 10 µM; hit rate 0.34% among 340,000; AID 485347;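 active = potentiation over 3 SD above the plate norm, cut at about 30% in these data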; also: 0% is about no effect
Target sequence (P14416 whole entry, looked up): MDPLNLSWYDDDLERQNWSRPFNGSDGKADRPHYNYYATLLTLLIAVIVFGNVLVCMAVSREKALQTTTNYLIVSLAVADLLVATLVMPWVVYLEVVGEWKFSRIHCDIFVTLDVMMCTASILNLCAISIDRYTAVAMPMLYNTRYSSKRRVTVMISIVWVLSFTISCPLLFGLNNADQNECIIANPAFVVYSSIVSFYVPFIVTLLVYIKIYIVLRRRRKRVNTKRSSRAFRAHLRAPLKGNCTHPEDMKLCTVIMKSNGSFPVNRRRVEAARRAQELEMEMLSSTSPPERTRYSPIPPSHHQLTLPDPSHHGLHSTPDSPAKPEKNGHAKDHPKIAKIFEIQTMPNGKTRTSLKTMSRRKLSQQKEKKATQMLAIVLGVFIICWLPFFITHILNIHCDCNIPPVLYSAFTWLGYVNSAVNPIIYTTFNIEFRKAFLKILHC
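Cells plated with tetracycline inducer and held overnight at 30 C; calcium dye loaded 30–90 min at room temperature; baseline taken, compound added and read 180 s; EC20 dopamine then added and read 180 s.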
D2 PAM-2 = positive allosteric modulators of human D2 dopamine receptor; P14416; DiscoveRx D2 beta-arrestin cells, luminescence, 90 min; 100% = 57 uM dopamine signal; potentiation, % (no concentration beside the values); hit rate 0.23% among 360,000; AID 624464; in the data active = potentiation above about 50%
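D2 cells co-treated with compound plus 50 nM dopamine (EC20) for 90 min at 37 deg C to detect potentiation. Beta-arrestin recruitment was read as enzyme-fragment luminescence after 1 h at ambient temperature. Full response was set by 57 uM dopamine.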
D2 ag-1 = activates the human D2 dopamine receptor. DiscoveRx PathHunter D2 beta-arrestin, luminescence, 90 min; 100% = 57 uM dopamine signal. activation, % (test concentration not listed). hit rate 0.084% among 360,000. AID 624465; in the data active = activation above about 40%
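DiscoveRx PathHunter D2 beta-arrestin cells (2,100/well) attached overnight, then compound-stimulated 90 min at 37 C in HBSS/10 mM HEPES/0.1% Tween-20 buffer; beta-galactosidase complementation read by luminescence after 1 h at ambient temperature. Dopamine 57 uM final (EC100) as control.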
D2 ag-2 = activates the human D2 dopamine receptor; P14416; HEK293 T-REx D2 cells, calcium flux agonist mode; activation, % at 2 µM; hit rate 0.53% among 340,000; AID 485358;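 active = activation over 3 SD above normal in the single-dose calcium agonist read, cut at about 30% in these data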; also: 0% is about no effect
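Agonism is scored from calcium flux in a force-coupled, inducible HEK293 cell line expressing D2, read kinetically for 180 s after compound addition against dopamine controls.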
D2 antag = antagonizes the human D2 dopamine receptor; P14416; HEK293 TREx D2 cells, calcium flux, dopamine EC80; inhibition, % at 10 µM; hit rate 2% among 340,000; AID 485344; in the data active = inhibition above about 30%; inactive = below that, where a call was filed; also: 0% is about no effect
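Read-out: kinetic calcium fluorescence (1 cycle/s) in inducible HEK293 T-REx D2 cells after an EC80 dopamine addition that followed 180 s compound preincubation. Loss of the dopamine response indicates antagonism.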
An asterisk follows results filed as active; ? = inconclusive; . = no result given. The list is not random: actives were taken first. Their share in the collection is about 2.4%.

SMILES	D2 PAM-1	D2 PAM-2	D2 ag-1	D2 ag-2	D2 antag
CCCCNCC1CCCO1 (stereo not drawn)	-21	-7	-3	0	70*
CCOC(=O)CNC(=O)N1CCc2cc(S(=O)(=O)N3CCC(C)CC3)ccc21	-1	.	.	0	.
O=S1(=O)CC(O)C(NCc2ccco2)C1 (stereo not drawn)	-6	-11	0	1	34*
Cc1ccc(C(=O)NC2CC3CCC(C2)N3Cc2ccco2)cc1 (stereo not drawn)	-26	-36	-3	0	21
Cc1ccc(/C=C/C(=O)NCCCc2ccccc2)cc1	9	-20	-5	-1	-12
O=C(Nc1ccc(Cl)cn1)c1cccc(S(=O)(=O)N2CCCC2)c1	-3	-4	-2	-1	-12
CCn1c(/C=C/N(C(C)=O)c2ccccc2)[n+](CC)c2ccc(Cl)cc21	-1	-17	-2	2	-5
Cc1ccc(-c2nn(-c3ccccc3Cl)cc2C(=O)NCC2CCCO2)cc1 (stereo not drawn)	-2	-36	-6	0	31*
CCOc1ccc(NC(=O)C2CCN(S(=O)(=O)c3cccs3)CC2)cc1	32*	11	5	-2	-1
COc1ccc(C)cc1NC(=O)NC1CCN(Cc2ccccc2)CC1	-26	-20	0	1	75*
CCOC(=O)c1ccc(NC(=O)N2CCN(C3CCCCC3)CC2)cc1	-3	-15	-1	-1	34*
CCOC(=O)C1CCN(C(=O)Cn2nc(C)n3c(cc4c(OC)cccc43)c2=O)CC1	-16	.	.	.	.
O=C(CNC(=O)N1CC(=O)Nc2ccccc21)NCc1ccccc1Cl	.	-8	-6	.	.
CC(C)Nc1nc(Cl)nc(NC2CCCCC2)n1	-4	-1	-1	-1	-6
O=c1cc(-c2ccc(F)cc2)nc(SCc2nc(-c3cccc(Cl)c3)no2)[nH]1	-10	.	.	0	.
COc1ccc(CCNC(=O)C2C3CCC(C3)C2C(=O)O)cc1OC (stereo not drawn)	4	-3	7	0	-4
COc1cccc(C(=O)NC2CC3CCC(C2)N3Cc2ccccc2)c1 (stereo not drawn)	-14	-6	0	1	96*
O=C(NCCOCCn1c(=O)oc2ccccc21)Nc1ccc(Cl)cc1	.	.	.	-1	.
CC(=NCCc1ccccc1)C1=C(O)CSC1=O	1	?	0	35*	-12
Cc1nc2scc(C)n2c(=O)c1S(=O)(=O)Nc1cccc(C(F)(F)F)c1	6	.	.	3	.
Cc1cc(C)n(C(C)CC(=O)Nc2ccc(Cl)cc2C)n1 (stereo not drawn)	-7	.	.	0	.
Cc1ccc(/C=N/Nc2ccc(Cl)c(C(=O)O)c2)s1	9	51*	5	-1	-7
O=C1C2CCCCN2C(=O)N1CCN1CCN(c2cccc(Cl)c2)CC1 (stereo not drawn)	.	-10	2	.	.
O=C(CSc1nccn1-c1ccc(F)cc1)Nc1ccc2c(c1)OCO2	39*	-8	-4	1	-29
O=C(Nc1cccc(CNCCc2c[nH]c3ccccc23)c1)c1ccccc1Cl	-34	-24	-4	22	72*
SMILES	D2 PAM-1	D2 PAM-2	D2 ag-1	D2 ag-2	D2 antag
COc1cccc(C(=O)NNC(=O)c2ccccc2)c1	6	-3	2	0	2
OC(COCc1cccs1)CN1CCCCCC1 (stereo not drawn)	30	-28	1	-1	-3
CC(=C/c1ccc(C(C)C)cc1)/C=N/NC(=O)c1ccncc1	4	2	4	-5	36*
Cn1c(CN2CCCC2)nc2cc(NS(=O)(=O)c3ccc(Cl)cc3)ccc21	-17	-47	-3	3	69*
CCN(CC)CCn1c(NCc2ccc3c(c2)OCO3)nc2ccccc21	-20	-10	-1	1	33*
CSc1ncc2c(n1)-c1ccccc1N(Cc1ccccc1C)S2(=O)=O	-6	.	.	.	.

Screens (PubChem)
